We go through 34 compounds from PubChem BioAssay (NCATS).

Each structure is given as a SMILES string. Where “and” joins values, the source holds several entries; their conditions need not be identical. Identical values can stand only once. Inconclusive results are not listed. Calls of active or inactive are those of the source. Calls follow the shape of the dose curve; as a rule, active = well fitted inhibition curve with a large enough effect; inconclusive = small, poorly fitted or top-dose-only effect; inactive = no such curve, though single readings can be large or run the other way.
Potency is read from the fitted curve at half-maximal effect.

Sequence of Furin (Homo sapiens) (P09958 whole entry, looked up): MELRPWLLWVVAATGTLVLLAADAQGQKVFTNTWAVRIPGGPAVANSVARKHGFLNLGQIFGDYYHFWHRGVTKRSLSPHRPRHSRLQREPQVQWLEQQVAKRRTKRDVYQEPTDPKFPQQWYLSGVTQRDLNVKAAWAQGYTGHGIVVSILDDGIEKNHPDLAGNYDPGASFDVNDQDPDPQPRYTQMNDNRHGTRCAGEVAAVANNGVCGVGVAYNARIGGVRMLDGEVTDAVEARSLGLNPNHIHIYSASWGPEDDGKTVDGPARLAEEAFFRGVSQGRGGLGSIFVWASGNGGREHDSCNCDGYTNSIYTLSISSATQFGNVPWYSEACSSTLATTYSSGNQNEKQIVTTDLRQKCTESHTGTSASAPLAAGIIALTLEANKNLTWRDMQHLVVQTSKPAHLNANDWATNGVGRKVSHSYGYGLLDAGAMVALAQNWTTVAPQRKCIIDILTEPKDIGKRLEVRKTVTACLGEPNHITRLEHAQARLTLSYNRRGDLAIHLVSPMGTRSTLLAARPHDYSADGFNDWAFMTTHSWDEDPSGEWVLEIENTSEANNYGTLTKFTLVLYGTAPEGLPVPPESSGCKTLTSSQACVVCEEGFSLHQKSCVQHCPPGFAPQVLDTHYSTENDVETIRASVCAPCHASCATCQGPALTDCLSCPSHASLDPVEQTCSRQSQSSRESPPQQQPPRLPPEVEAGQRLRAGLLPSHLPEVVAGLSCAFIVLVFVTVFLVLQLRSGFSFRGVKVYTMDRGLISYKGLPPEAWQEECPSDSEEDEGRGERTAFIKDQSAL
Sequence of N-terminal Xaa-Pro-Lys N-methyltransferase 1 (Homo sapiens) (Q9BV86 whole entry, looked up): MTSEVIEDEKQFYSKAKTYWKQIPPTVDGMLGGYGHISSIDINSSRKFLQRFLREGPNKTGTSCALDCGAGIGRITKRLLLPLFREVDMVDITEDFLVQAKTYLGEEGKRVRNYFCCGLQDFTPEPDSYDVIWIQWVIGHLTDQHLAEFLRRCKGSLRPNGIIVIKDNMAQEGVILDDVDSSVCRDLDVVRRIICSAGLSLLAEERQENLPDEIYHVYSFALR

The target of the first experiment is N-terminal Xaa-Pro-Lys N-methyltransferase 1 (Homo sapiens) (UniProt Q9BV86). The experiment in a line: qHTS Assay for Inhibitors of N-terminal methyltransferase 1 (NTMT1): LOPAC validation of the NTMT1 SAHH-coupled ThioGlo3 Assay (AID 1347143).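 Also: SAH from peptide methylation measured as thiol fluorescence via SAHH coupling and ThioGlo3; nearly all actives have a fitted effect of over 70% in size.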 As to activity change, negative = inhibition: % is scaled to controls: 0 for no effect and ±100 for the full control effect. The settings on record: recombinant NTMT1, SAHH-coupled ThioGlo3 fluorescence; series mostly up to 114 µM; activity change, negative = inhibition: at the top concentration. The method in brief:
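NTMT1 125nM + cpds (various conc.), 1 min RT; add SAM 100uM/SAHH 10uM/ThioGlo3 15uM (addition mix). SAHH-coupled thiol detection, Ex340/Em450, t0 and 30 min RT; signal normalized to background. LOPAC 1280-cpd pilot.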
(qHTS replaces the single test concentration by a dilution series.)
Take `COc1ccc2c(c1)c(CC(=O)O)c(C)n2C(=O)c1ccc(Cl)cc1`: the “activity change, negative = inhibition” value was -13.8% (inactive).

As for `CCc1cccc2c3c([nH]c12)C(CC)(CC(=O)O)OCC3` (configuration not stated), the “activity change, negative = inhibition” value was -17.1% (inactive).

Consider `COc1ccc(C2CNC(=O)C2)cc1OC1CCCC1` (configuration not stated), for which the “activity change, negative = inhibition” value is -9.83% (inactive).

For the compound `Fc1ccc([C@@H]2CCNC[C@H]2COc2ccc3c(c2)OCO3)cc1`, the “activity change, negative = inhibition” value is -25.8% (inactive).

Regarding `CCOC(=O)c1ncn2c1CN(C)C(=O)c1cc(F)ccc1-2`, the “activity change, negative = inhibition” value was -5% (inactive).

Regarding `COc1cc2nc(N(C)CCCNC(=O)C3CCCO3)nc(N)c2cc1OC` (configuration not stated), the Potency is 39.8 µM (active).

With `CN(C)c1nc(N(C)C)nc(N(C)C)n1`, the “activity change, negative = inhibition” value was 4.23% (inactive).

Turning to `CN1CCC(=C2c3ccccc3C=Cc3ccccc32)CC1`, the “activity change, negative = inhibition” value is -15.9% (inactive).

In the case of `Cc1ccc(-c2cc(C(F)(F)F)nn2-c2ccc(S(N)(=O)=O)cc2)cc1`, the “activity change, negative = inhibition” value was 23.9% (inactive).

For the compound `Cc1cc(C(C)(C)C)c(O)c(C)c1CC1=NCCN1`, the “activity change, negative = inhibition” value was -11% (inactive).

For `NCCS(=O)(=O)O`, the “activity change, negative = inhibition” value was -4.45% (inactive).

Consider `CN(C)CCC=C1c2ccccc2C=Cc2ccccc21`, for which the “activity change, negative = inhibition” value was -26.7% (inactive).

`N[C@@H](Cc1c[nH]c2ccc(O)cc12)C(=O)O`: the Potency is 50.1 µM (active).

Consider `Clc1ccc2c(c1)C(N1CCNCC1)=Nc1ccccc1O2`, for which the “activity change, negative = inhibition” value was -16.7% (inactive).

For `Clc1ccccc1C(c1ccccc1)(c1ccccc1)n1ccnc1`, the “activity change, negative = inhibition” value is -0.573% (inactive).

The next experiment has as its target Furin (Homo sapiens) (UniProt P09958). The experiment is described as follows: Furin counterscreen qHTS for Zika virus inhibitors (AID 1347149). Also: nearly all actives have a fitted effect of over 70% in size.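 As to activity change, negative = inhibition: purified recombinant full-length human furin enzyme at 5 nM; fluorescence gain from furin cutting a BOC-RVRR-AMC peptide substrate over 15 min; top concentration of the series differs between compounds; plate controls were no-inhibitor control for no effect and no-enzyme control for full effect.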 The settings on record: furin enzymatic counterscreen, fluorogenic substrate; series mostly up to 57.5 µM; activity change, negative = inhibition: at the top concentration. The gist of the method: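 Counterscreen measures cleavage of 2 microM BOC-RVRR-AMC, below its ~15 microM Km, by 5 nM full-length human furin at pH 7.0 after a 15-min compound preincubation. Inhibition derives from the 15-min fluorescence increase at 37C.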
For orientation: A counterscreen serves to expose hits that act by an unwanted route or on another target.
For the compound `Cc1cnc(C(=O)NCCc2ccc(S(=O)(=O)NC(=O)NC3CCCCC3)cc2)cn1`, the “activity change, negative = inhibition” value was 6.98% (inactive).

For `O=C(c1ccc(F)cc1)C1CCN(CCn2c(=O)[nH]c3ccccc3c2=O)CC1`, the “activity change, negative = inhibition” value is -3% (inactive).

`CC1COc2c(N3CCN(C)CC3)c(F)cc3c(=O)c(C(=O)O)cn1c23` (configuration not stated): the Potency is 24.1 µM (active) and 27.1 µM (active).

As to `C[C@H]1c2cccc(O)c2C(O)=C2C(=O)[C@]3(O)C(O)=C(C(N)=O)C(=O)[C@@H](N(C)C)[C@@H]3[C@@H](O)[C@@H]21`, the “activity change, negative = inhibition” value is -14% (inactive).

Turning to `CC(C)(C)C(=O)Oc1ccc(S(=O)(=O)Nc2ccccc2C(=O)NCC(=O)O)cc1`, the “activity change, negative = inhibition” value was 6.93% (inactive).

Regarding `COc1cc2nc(N3CCN(C(=O)c4ccco4)CC3)nc(N)c2cc1OC`, the Potency is 14.9 µM (active).

On to `Cn1ccc2cc3c(cc21)CCN3C(=O)Nc1cccnc1`, for which the Potency is 21.5 µM (active).

`O=c1c(O)c(-c2ccc(O)c(O)c2)oc2cc(O)cc(O)c12`: the Potency entry is “inactive”.

Another experiment deals with Zika virus NS2B-NS3 protease (unlinked). The experiment in a line: Optimization of GU AMC qHTS for Zika virus inhibitors: Unlinked NS2B-NS3 protease assay (AID 1347151). Also: nearly all actives have a fitted effect of over 80% in size.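 As to activity change, negative = inhibition: 0% = no-inhibitor control and -100% = no-enzyme control.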 To be noted: recombinant ZIKV NS2B-NS3 protease, fluorogenic AMC substrate; series mostly up to 52.5 µM; activity change, negative = inhibition: at the top concentration. The method in brief: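 Fluorescence gain (340/450 nm) over 15 min at room temperature, ~20% conversion, gave percent inhibition fitted to a 4-parameter Hill equation; enzyme was unlinked NS2B-NS3 (25 nM final), pH 8.0 Tris buffer.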
Regarding `O=c1[nH]cc(F)c(=O)[nH]1`, the “activity change, negative = inhibition” value was 6.73% (inactive).

Turning to `COc1ccc2c(c1)c(CC(=O)O)c(C)n2C(=O)c1ccc(Cl)cc1`, the “activity change, negative = inhibition” value is 3.09% (inactive).

With `Cc1cnc(C(=O)NCCc2ccc(S(=O)(=O)NC(=O)NC3CCCCC3)cc2)cn1`, the “activity change, negative = inhibition” value was 2.74% (inactive).

Regarding `CCN1CCCC1CNC(=O)c1cc(S(=O)(=O)CC)c(N)cc1OC` (configuration not stated), the “activity change, negative = inhibition” value was -6.79% (inactive).

With `CCc1cccc2c3c([nH]c12)C(CC)(CC(=O)O)OCC3` (configuration not stated), the “activity change, negative = inhibition” value was 12.7% (inactive).

For the compound `CC1COc2c(N3CCN(C)CC3)c(F)cc3c(=O)c(C(=O)O)cn1c23` (configuration not stated), the Potency was 15 µM (active).

As for `C[C@H]1c2cccc(O)c2C(O)=C2C(=O)[C@]3(O)C(O)=C(C(N)=O)C(=O)[C@@H](N(C)C)[C@@H]3[C@@H](O)[C@@H]21`, the “activity change, negative = inhibition” value was -9.95% (inactive).

Turning to `Cn1c(=O)c2[nH]cnc2n(C)c1=O`, the “activity change, negative = inhibition” value was 9.11% (inactive).

Regarding `COc1ccc(C2CNC(=O)C2)cc1OC1CCCC1` (configuration not stated), the “activity change, negative = inhibition” value is 5.46% (inactive).

Regarding `Fc1ccc([C@@H]2CCNC[C@H]2COc2ccc3c(c2)OCO3)cc1`, the “activity change, negative = inhibition” value is 24.3% (inactive).

Regarding `Cc1cc(C(C)(C)C)cc(C)c1CC1=NCCN1`, the “activity change, negative = inhibition” value is 5.92% (inactive).

Take `C[C@](N)(Cc1ccc(O)c(O)c1)C(=O)O`: the “activity change, negative = inhibition” value is 2.34% (inactive).

Consider `CCOC(=O)c1ncn2c1CN(C)C(=O)c1cc(F)ccc1-2`, for which the “activity change, negative = inhibition” value was 5.21% (inactive).

Regarding `COc1cc2nc(N3CCN(C(=O)c4ccco4)CC3)nc(N)c2cc1OC`, the Potency is 26.7 µM (active).

Consider `Cn1c(=O)c2c(ncn2C)n(C)c1=O`, for which the “activity change, negative = inhibition” value was 1.48% (inactive).

On to `COc1ccccc1OCCNCC(O)COc1cccc2[nH]c3ccccc3c12` (configuration not stated), for which the “activity change, negative = inhibition” value is -8.68% (inactive).

As to `NCCCCCC(=O)O`, the “activity change, negative = inhibition” value is 5.59% (inactive).

As for `COc1cc2nc(N(C)CCCNC(=O)C3CCCO3)nc(N)c2cc1OC` (configuration not stated), the Potency is 26.7 µM (active).

On to `CN(C)c1nc(N(C)C)nc(N(C)C)n1`, for which the “activity change, negative = inhibition” value is 0.48% (inactive).

As to `CN1CCC(=C2c3ccccc3C=Cc3ccccc32)CC1`, the “activity change, negative = inhibition” value is 6.17% (inactive).

For `Cc1ccc(-c2cc(C(F)(F)F)nn2-c2ccc(S(N)(=O)=O)cc2)cc1`, the “activity change, negative = inhibition” value is -1.72% (inactive).

With `CN1C(C(=O)Nc2ccccn2)=C(O)c2ccccc2S1(=O)=O`, the “activity change, negative = inhibition” value is -5.3% (inactive).

For `Cc1cc(C(C)(C)C)c(O)c(C)c1CC1=NCCN1`, the “activity change, negative = inhibition” value was 10.2% (inactive).

`COc1cc2nc(N3CCN(C(=O)C4COc5ccccc5O4)CC3)nc(N)c2cc1OC` (configuration not stated): the Potency is 26.7 µM (active).

Regarding `NCCS(=O)(=O)O`, the “activity change, negative = inhibition” value was 6.35% (inactive).

For the compound `CN(C)CCC=C1c2ccccc2C=Cc2ccccc21`, the “activity change, negative = inhibition” value was 1.98% (inactive).

With `CCOC(=O)Nc1ccc(NCc2ccc(F)cc2)nc1N`, the Potency was 23.8 µM (active).

Consider `O=c1c(O)c(-c2ccc(O)c(O)c2)oc2cc(O)cc(O)c12`, for which the Potency was 2.12 µM (active).

Turning to `Clc1ccc2c(c1)C(N1CCNCC1)=Nc1ccccc1O2`, the “activity change, negative = inhibition” value is 3.27% (inactive).
